# TRPML1 ag: activates the human TRPML1 channel | TRPML1-expressing cells, Ca2+ dye fluorescence, FDSS | activation, % (no concentration beside the values) | 0.12% of 410,000 active; in the data active means activation above about 50%; inconclusive means mostly about 30% to 49%
#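 Agonist activity was taken from a 110 s kinetic Ca2+ dye read on the FDSS after pinning compounds onto TRPML1-DL cells. The cells were seeded at 1,500/well with Tet inducer, incubated about 16 h, then dye-loaded at room temperature.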
# hERG WT inh: blocks the wildtype human KCNH2 potassium channel | Q12809 | U2OS, BacMam KCNH2, thallium flux FluxOr; active compounds read low | activity change, % at 1.84 µM | 0.37% of 340,000 active;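 active means maximum activity change below -70%; inconclusive means maximum activity change between -70% and -50%; inactive means maximum activity change above -50%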
#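 U2OS cells were transduced with wild-type KCNH2 virus (2.03 x 10^8 / mL) for 4 h at room temperature, then cultured overnight at 37 C. Thallium flux was read with FluxOr dye. Rate constants were normalized to DMSO controls.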
# TRHR enhancer: allosterically enhances the human TRH receptor; P34981; TRHR cells, fluo-8 calcium fluorescence, EC20 TRH enhancement; enhancement, % at 2 µM; 0.66% of 360,000 active; AID 493056; in the data active means enhancement above about 30%
# Target sequence (P34981 whole entry, looked up): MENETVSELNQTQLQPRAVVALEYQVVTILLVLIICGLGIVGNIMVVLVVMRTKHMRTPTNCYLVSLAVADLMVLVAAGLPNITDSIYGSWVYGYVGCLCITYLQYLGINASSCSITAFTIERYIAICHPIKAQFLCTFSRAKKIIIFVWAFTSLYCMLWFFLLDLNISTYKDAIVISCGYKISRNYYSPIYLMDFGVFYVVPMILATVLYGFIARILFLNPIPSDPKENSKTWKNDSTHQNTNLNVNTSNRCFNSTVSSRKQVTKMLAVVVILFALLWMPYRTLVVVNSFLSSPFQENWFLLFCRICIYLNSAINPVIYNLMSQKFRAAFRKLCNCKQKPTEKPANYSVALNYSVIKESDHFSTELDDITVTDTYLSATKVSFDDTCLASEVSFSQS
#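 Enhancer read-out: after compound pinning and an initial kinetic agonist-mode read, an EC20 of TRH (10 nM final) was injected and fluo-8 calcium signal (Ex 480/Em 530) followed at 1 s/cycle for 100 cycles in TRHR-expressing cells.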
# KCNH2 3.1 block: blocks the human KCNH2 3.1 channel isoform; activity change, % (tested at about 1.8 µM); U2OS KCNH2 3.1, thallium flux FluxOr; active compounds read low; 0.95% of 340,000 active;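 active means maximum activity change below -70%; inconclusive means maximum activity change from -70% to -50%; inactive means maximum activity change above -50%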;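 further: thallium influx rate constant from kinetic fluorescence after stimulation buffer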
#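 U2OS cells transduced with KCNH2 3.1 mutant virus (1.77 x 10^8 /mL, 4 h), plated overnight at 37 C, loaded 45 min with FluxOr dye plus Red40 quencher. Thallium flux rate constant from kinetic reads after stimulation buffer, normalised to controls.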
# TRPML1 inh: inhibitors of human TRPML1 channel; Q9GZU1; TRPML1-inducible cells, Ca2+ dye fluorescence, FDSS; active compounds read low; inhibition of EC80 agonist-evoked calcium signal; activity change, negative = inhibition, % (test concentration not listed); 0.02% of 390,000 active; AID 624415; in the data active means activity change below about -50%; inconclusive means between about -30% and that limit;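 further: stimulus is agonist 54-4 at its EC80 concentration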
#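 Calcium fluorescence in TRPML1-DL cells induced overnight with Tet: a 110 s read after compound pin addition, then a 110 s antagonist read after challenge with 54-4 at 4 uM final (EC80).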
# TRHR ag: activates the human TRH receptor; P34981; 0.18% of 360,000 active; activation, % at 2 µM; TRHR cells, calcium flux fluo-8, FDSS agonist mode; AID 493084; in the data active means activation above about 30%
#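 Steps: seed TRHR cells overnight; add fluo-8 no-wash Ca dye, RT 30 min–1.5 h; record 10 s baseline; pin-transfer compounds; monitor fluorescence 1 cycle/s for the agonist window. Calcium increases flag candidate agonists.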
# A number is an active result; . = inactive; ? = inconclusive; / = no result given. An excerpt weighted towards active compounds, which were near 1.7% of everything screened.
SMILES,TRPML1 ag,hERG WT inh,TRHR enhancer,KCNH2 3.1 block,TRPML1 inh,TRHR ag
CCOc1ccc(N2CC(O)(c3ccc(F)cc3)[N+]3=C2CCCC3)cc1 (centres undefined),.,.,.,-104.4,.,.
CC(=O)c1cccc(N(CC(=O)Nc2ccccc2C(=O)N2CCCC2)S(C)(=O)=O)c1,.,.,55,.,.,.
COc1ccc(C(=O)Nc2ccccc2-c2nc3ccccc3s2)c(OC)c1,.,/,.,/,.,.
CCCCCCc1cc2cc(S(=O)(=O)c3ccc(F)cc3)c(=O)oc2cc1O,.,.,.,.,.,.
CCOC(=O)c1sc(NC(=O)C2c3ccccc3Oc3ccccc32)c(C(=O)OCC)c1C,.,/,32,/,.,.
CC(=O)c1ccc(-c2ccc(C3C4C=CCCC4(C)C(=O)N3Cc3ccccc3)c(F)c2)cc1 (centres undefined),.,/,/,/,.,/
Cn1c(N)c(C#N)c(-c2ccccc2)c(C#N)c1=O,.,/,/,/,.,/
CCN(Cc1cccc(S(=O)(=O)O)c1)c1ccc(C(=C2C=CC(=[N+](CC)Cc3cccc(S(=O)(=O)O)c3)C=C2)c2ccccc2S(=O)(=O)[O-])cc1,.,/,/,/,/,/
Cc1ccc2[nH]c(CN3CCN(C)C(CCO)C3)c(C)c2c1 (centres undefined),.,.,.,.,.,.
ON=C1C2CC=C(c3ccccc3)C1CCC2 (centres undefined),.,.,/,.,.,/
O=C(COc1ccc(Cl)cc1)N1CCN(c2ccc([N+](=O)[O-])c(N3CCOCC3)c2)CC1,.,.,.,-81,.,.
CN(C)Cc1ccccc1Sc1ccc(O)cc1O,.,.,30,.,.,.
c1ccc2c(c1)ccn2CCCN1CCCCC1,.,.,/,.,.,/
Cc1ccccc1NC(=O)CN1CCN(Cc2ccccc2)CC1,.,.,.,.,.,.
COc1ccccc1C(=O)NC(=S)NNC(=O)c1sc2ccccc2c1Cl,51,.,.,.,.,36
COc1ccc(N2CC(O)(c3ccc(F)cc3)[N+]3=C2CCCC3)cc1 (centres undefined),.,.,.,.,.,.
CCn1c(/C=C/c2ccccc2[N+](=O)[O-])nc2ccccc2c1=O,.,.,40,.,.,.
Clc1cccc(OCCCCN2CCCCC2)c1,.,.,34,.,.,.
Cc1c(-c2ccccc2)sc2nc[nH]c(=S)c12,.,-116.0,.,-82.5,.,.
Cn1c(SCC(=O)O)nnc1-c1ccc(NC(=O)c2ccc(Cl)c(Cl)c2)cc1,.,-127,.,.,.,.
O=C(Nc1ccccc1Oc1ccccc1)c1cc([N+](=O)[O-])ccc1Cl,.,.,41,.,.,.
CCN(CCNC(=O)C1CCN(Cc2nc(-c3ccc(Cl)cc3)oc2C)CC1)c1ccccc1,.,.,.,-72,.,.
Cc1onc(-c2ccccc2Cl)c1C(=O)N1CCCCCC1,.,.,.,.,.,.
O=C(NC1CCN(Cc2ccc3ccccc3c2)CC1)c1ccccc1,.,.,.,-79.3,.,.
CC(=O)c1ccc(Nc2nc(-c3cccnc3)cs2)cc1,.,-81,.,.,.,.
SMILES,TRPML1 ag,hERG WT inh,TRHR enhancer,KCNH2 3.1 block,TRPML1 inh,TRHR ag
COc1cc2nc(N3CCCN(C)CC3)nc(NC3CCN(C)CC3)c2cc1OC,.,/,/,/,/,/
CC1C(=O)CC(c2ccc([N+](=O)[O-])cc2)NC1c1ccc([N+](=O)[O-])cc1 (centres undefined),.,.,.,-71,?,.
O=C(C[n+]1csc2ccccc21)c1cccc([N+](=O)[O-])c1,.,/,/,/,/,/
Cc1ccc2c(c1)C(=O)N1[C@H]3c4cc(C)ccc4OC[C@@H]3[C@H](c3ccccc3)[C@]1(C)C(=O)N2,.,.,/,.,.,/
COc1ccc(CN2CCC(n3nccc3NC(=O)C3CCCC3)CC2)cc1,.,.,.,.,.,.
COc1cccc(C(C(=O)NC(C)(C)C)N(C(=O)CCC(=O)Nc2cc(C)on2)c2ccc3c(c2)OCCO3)c1OC (centres undefined),.,.,.,.,.,.
Cc1cc2oc(C(=O)N(Cc3ccc(N(C)C)cc3)Cc3ccco3)c(C)c2cc1Cl,.,/,.,/,.,.
Cn1nc(-c2ccc(Cl)cc2)c2cc(C(=O)N3CCCC3)sc21,.,-143,.,-209,.,.
CCOc1cccc2sc(N(CCCN(C)C)C(=O)c3ccc(S(=O)(=O)N(C)c4ccccc4)cc3)nc12,.,-106,.,-85,.,.
CC(C)CC(c1nnnn1Cc1cccs1)N1CCN(c2nc3ccccc3s2)CC1 (centres undefined),74,.,.,.,.,.
CC(C)CC(NC(=O)c1ccc(Cl)cc1)C(=O)O (centres undefined),.,.,33,.,.,.
O=C(CCN1C(=O)CSc2ccccc21)Nc1ccc(OC(F)(F)F)cc1,.,.,33,.,.,.
COc1ccc(NCc2cc3cc4c(cc3n(CC(=O)Nc3ccc(F)cc3F)c2=O)OCO4)cc1,.,/,35,/,.,.
CN(C)c1ccc(N2C(=NC(=O)CCC3CCCC3)SC3CS(=O)(=O)CC32)cc1 (centres undefined),.,-281,.,.,.,.
O=C(c1ccc2c(c1)OCO2)C1CCCN(Cc2ccc3cccc(F)c3n2)C1 (centres undefined),.,.,.,-101,.,.
CN1CCC/C1=C/C=C1\SC(=S)NC1=O,58,.,.,.,.,48
O=C(N/N=C/c1ccc(Cl)cc1Cl)c1cccc(N2CCCC2=O)c1,.,.,30.1,.,.,.
C#Cc1cccc(C(=O)N(Cc2cccnc2)CC2CCCN(C3CCCCC3)C2)c1 (centres undefined),.,.,/,.,.,/
Cc1ccc2nc(NC(=O)c3nc(SCc4ccccc4C)ncc3Cl)sc2c1,.,/,.,/,.,.
Nc1nc(Nc2ccccc2F)sc1C(=O)c1ccc(Cl)cc1,.,/,.,/,.,.
Cn1c(=O)n(C)c2cc([N+](=O)[O-])c(N3CCN(C(=O)c4cccc(Cl)c4)CC3)cc21,.,.,38,.,.,.
Cc1nc(SCC(=O)Nc2nnc(C(C)C)s2)n[nH]1,.,.,.,.,.,.
O=C1c2ccccc2-c2onc3ccc(Oc4ccccc4)c1c23,.,.,32,.,.,.
Cc1ccc(NC(=O)C2CCN(c3ncnc4sc(C)c(C)c34)CC2)cc1S(=O)(=O)N(C)C,.,.,.,.,.,.
CCCCn1c(=N)n(CCOc2ccc(C)cc2)c2ccccc21,.,-128,.,-111,.,.

# Screening data from PubChem.
